From PubChem BioAssay (NCATS)
Records with an inconclusive call do not appear. Active and inactive are the calls of the source. Calls follow the shape of the dose curve; as a rule, active = well fitted curve in the direction sought with a large enough effect; inconclusive = small, poorly fitted or top-dose-only effect, or another doubt; inactive = no such curve, though single readings can be large; an effect the other way counts as inactive or inconclusive.

Columns and labels:
[1] = qHTS for Activators of p53 Stress Response Pathway screened against the NCATS CANVASS Library (AID 1347388)
Description: Natural products and their derivatives continue to be wellsprings of nascent therapeutic potential. However, many laboratories have limited resources for biological evaluation, leaving their previously isolated or synthesized compounds largely or completely untested. To address this issue, the Canvass library of natural products was assembled (https://tripod.nih.gov/canvass), in collaboration with academic and industry researchers, for quantitative high-throughput screening (qHTS) across a diverse set of cell-based and biochemical assays. […] The library was formatted into 1536-well plates and evaluated in 50 qHTS (in an 11-pnt concentration series) bioassays with broad scope of disease-relevant mechanisms. The resulting data set from 50 different assays was then systematically analyzed to identify overall trends and specific natural products with interesting biological activities. […] The activation of the report gene under culture conditions can be detected by fluorescence intensity. […]
p53-screen protocol: 1. […] The fluorescence readout was obtained using the EnVision microplate reader (PerkinElmer) equipped with a 405 nm excitation and 460 nm and 530 nm emission filters. The ratio of 460 nm / 530 nm readout was calculated and used for data analysis. […]

[2] = qHTS assay for small molecule disruptors of mitochondrial membrane potential screened against the NCATS CANVASS Library (AID 1347389)
Outline: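 HepG2 cells (2,000/well) were plated overnight at 37C, exposed to compound for 1 hr at 37C/5% CO2, then loaded with Mito-MPS dye for 30 min. Depolarization was read as a drop in red (590 nm) to green (535 nm) fluorescence ratio.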

[3] = Secretion counterscreen for inhibitors of the SERCaMP assay screened against the NCATS CANVASS Library (AID 1347390)
Outline: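 Counterscreen for secretory-pathway interference: after 4 h attachment, SH-SY5Y-GLuc cells were exposed 20 hours to compounds (final 0.001 - 77 uM), then coelenterazine added and GLuc luminescence recorded; Brefeldin A served as control.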

[4] = qHTS for activators of Nrf2/ARE signaling pathway screened against the NCATS CANVASS Library (AID 1347391)
Outline: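 ARE-bla HepG2 beta-lactamase reporter cells, 2000 cells/well, were preincubated 5 h, then exposed to compounds (11-point series) for 16 h at 37C. CCF4 fluorescence (ex 405, em 460/530 nm) after 2 h at room temperature.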

[5] = qHTS for activators of dead-cell proteases activity screened against the NCATS CANVASS Library (AID 1347392)
Outline: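 HepG2 cells (2000/well) attached 18 h at 37C, then exposed 5 h to compounds (11-point qHTS). Dead-cell protease activity read as luminescence from cell-impermeant AAF-aminoluciferin substrate after 15 min at room temperature.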

[6] = Vero-766 cells viability qHTS against the NCATS CANVASS Library: Counterscreen for Zika virus inhibition assay (AID 1347394)
Outline: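 CellTiter Glo luminescence measured cytotoxicity after 72 h at 37C in uninfected Vero 766 cells, plated at 1000 cells/well. Compounds were applied in an 11-point series. Wells without cells defined 100% inhibition.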

[7] = qHTS for inhibitors of Wild type Zika virus screened against the NCATS CANVASS Library (AID 1347396)
Outline: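 Luminescent CellTiter Glo read-out of virus-induced cytotoxicity, 72 h post-infection, in Vero 766 cells. Compounds were tested at 11 concentrations; uninfected, vehicle-treated wells defined 100% inhibition.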

[8] = Viability qHTS for inhibitors of the SERCaMP assay screened against the NCATS CANVASS Library (AID 1347400)
Outline: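 SH-SY5Y-GLuc SERCaMP MJH297-derived cells (1000 cells/well) were pre-incubated 4 h at 37C, then exposed to compounds for 48 h. Viability was read as CellTiter-Glo luminescence; bortezomib served as positive control.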

[9] = Redox Reaction Profiling qHTS: Assay Interference Panel against the NCATS CANVASS Library (AID 1347401)
Outline: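 Resazurin (5 uM) conversion to resorufin measured with 200 uM DTT in 50 mM HEPES pH 7.3, 50 mM NaCl. Compounds tested in 11-point qHTS series. Fluorescence (ex 525/em 598 nm) read before and after 15 min dark incubation.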

Measured: outcome

NCCc1ccc(O)cc1
inactive: all assays above
